This is part of a sample that, as a whole, favours compounds with a hit. Of some 83,000 tested, about 20% had one in any assay.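 A percent growth of 40 corresponds to 60% growth inhibition; 0 means no net growth; -100 means all cells died. Active threshold: below 10.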 Values without a mark were called inactive. The source made the active and inactive calls.
Test system: NCI-H460 lung
Experiment: NCI-60 one-dose screen, 48 h (100 = growth as untreated, 0 = no growth, -100 = all killed)
Conditions: 10 µM unless noted

SMILES	growth
O=C1CCCCN1c1ccc(C2=NCCCN2)cc1	94.9%
CCNC(=O)N1CCc2c(Br)c3c(c(OC)c2C1Cc1ccc(OC)cc1)OCO3 (stereo unspecified)	15.2%
CS(=O)(=O)Nc1cc(-c2ccc3ncnc(Nc4ccc(F)c(Cl)c4)c3c2)ccc1Cl	44.7%
Fc1cc2[nH]ncc2c2c3c(c(-c4cn[nH]c4C(F)(F)F)nc12)CCCC3	2.41% (active)
COc1ccc(CNc2ccc3nc(NC(=O)CN4CCCCCC4)sc3c2)cc1	94.9%
CCN1C(=O)N(c2ccccc2)C2NC(=S)N(/N=C/C=C/c3ccccc3OC)C21 (stereo unspecified)	3.66% (active)
CSc1nc2ccc(C)cc2cc1/C=C1/C=C(c2ccccc2)NC1=O	19.2%
CC1=Nc2cnc(Nc3ccc(N4CCCCC4)cc3)nc2Nc2ccccc21	86.8%
Nc1c(C(=O)Nc2cccc3ncccc23)sc2nc3c(cc12)CN(Cc1ccccc1)CC3	84.3%
COCCn1cc(-c2nc(-c3cn(CCOC)c4ncccc34)cs2)c2cc(F)ccc21	49.7%
c1ccc(-c2nc3ccccc3[nH]2)c(OCCCCCOc2ccccc2-c2nc3ccccc3[nH]2)c1	59.6%
COc1ccc(NC(=O)c2ccc(Nc3ncnc4c3cnn4-c3cccc(F)c3)cc2)cc1	102%
Cc1c2ncccc2nc2[nH]c3ccc(OCCN(C)C)cc3c12	5.49% (active)
Cc1ccc2cnc(N)c(C#Cc3cc(C(=O)Nc4ccc(CN5CCN(C)CC5)c(C(F)(F)F)c4)cnc3C)c2c1	-83% (active)
Cc1ccc2c(c1)sc1nc(-c3c[nH]c4ccccc34)c(Nc3ccccc3)n12	101%
Cc1ccc2c(c1)=C/C(=C\c1cc(-c3ccccc3)[nH]c1O)C(=O)N=2	25.6%

SMILES	growth
Cc1cc(Cl)nc(N2CCN(CCNc3ccnc4cc(Cl)ccc34)CC2)n1	48.3%
O=C(NNc1nc2cc(F)ccc2n2c(CN3CCOCC3)ccc12)c1ccccc1	0.156% (active)
CCN(CC)CCOc1ccc(/C(=C(\C)Cc2ccc(OC)cc2)c2ccc(OC(=O)NCc3ccccc3)cc2)cc1	1.28% (active)
COC(=O)c1c2c(c[n+]([O-])c1C)C(=O)C=C(NCc1ccccc1)C2=O	-79.8% (active)
O=S(=O)(Nc1cc(F)cc(F)c1)c1ccc(-c2cnc(C3CC3)o2)cc1	25.3%
COc1ccc2c(c1)CC[C@@H]1[C@@H]2CC[C@]2(C)c3c(cc(C#N)c4c3sc3ccccc34)C[C@@H]12	115%
C=C(c1ccc(C(=O)O)c(F)c1)c1cc2c(cc1C)C(C)(C)CCC2(C)C	81.5%
Clc1cccc(C2Cc3cnccc3-c3[nH]c4ccncc4c32)c1 (stereo unspecified)	19.1%
C=CCn1cc(-c2nc3ccccc3s2)c2cc(-c3ccc4c5c(cccc35)C(=O)N(CCO)C4=O)ccc21	98.1%
CC(C)CCC[C@@H](C)[C@H]1CC[C@H]2[C@@H]3CC=C4c5sc(Nc6cc(C(F)(F)F)cc(C(F)(F)F)c6)nc5CC[C@]4(C)[C@H]3CC[C@]12C	105%
COc1ccccc1/C=C/C(=O)Nc1ccc(F)cc1	102%
CN(C)c1ccc(C(=S)c2ccc(N(C)C)cc2)cc1	92.6%
CCN(CC)CCCNc1cc(OC)c(OC)c2cccnc12	23.4%
COc1cc(/C=C2\C(=O)N(CCCOc3cc(O)c4c(=O)cc(-c5ccccc5)oc4c3)c3ccccc32)cc(OC)c1O	89.4%
COC12C=C/C(=C(/C(=O)OCc3cncnc3)C(=O)CCCCCCCCC3(OC)C=C/C(=C(/C(=O)OCc4cncnc4)C(=O)CCCCCCCC1)O3)O2	-20.5% (active)

Test system: HOP-92 NSCLC
Experiment: as above
Conditions: 10 µM unless noted

SMILES	growth
O=C1CCCCN1c1ccc(C2=NCCCN2)cc1	117%
O=C(Oc1ccc2c(c1)sc1nc(-c3ccccc3)[nH]c(=O)c12)C(F)(F)F	54.1%
CCNC(=O)N1CCc2c(Br)c3c(c(OC)c2C1Cc1ccc(OC)cc1)OCO3 (stereo unspecified)	40.6%
Cc1ccccc1N1CCN(C(=S)c2ccccc2)CC1	97.9%
CS(=O)(=O)Nc1cc(-c2ccc3ncnc(Nc4ccc(F)c(Cl)c4)c3c2)ccc1Cl	-6.71% (active)
Fc1cc2[nH]ncc2c2c3c(c(-c4cn[nH]c4C(F)(F)F)nc12)CCCC3	-71% (active)
COc1ccc(CNc2ccc3nc(NC(=O)CN4CCCCCC4)sc3c2)cc1	77.6%
COc1c2c(cc3c1C(=O)N[C@@H]1[C@@H](O)[C@@H](O)[C@H](O)C[C@@H]31)OCCO2	91.6%
CCN1C(=O)N(c2ccccc2)C2NC(=S)N(/N=C/C=C/c3ccccc3OC)C21 (stereo unspecified)	43.4%
CSc1nc2ccc(C)cc2cc1/C=C1/C=C(c2ccccc2)NC1=O	36.4%
CC1=Nc2cnc(Nc3ccc(N4CCCCC4)cc3)nc2Nc2ccccc21	60.9%
Nc1c(C(=O)Nc2cccc3ncccc23)sc2nc3c(cc12)CN(Cc1ccccc1)CC3	74.1%
COCCn1cc(-c2nc(-c3cn(CCOC)c4ncccc34)cs2)c2cc(F)ccc21	56.9%
COC(=O)[C@]1(C)CCC[C@]2(C)[C@H]3C[C@@H]4[C@H]5[C@@H]6CC/C(=N\OCC/C(N)=N/O)[C@H]5[C@@]3(CC[C@H]21)CC4(C(C)C)O6	65%
c1ccc(-c2nc3ccccc3[nH]2)c(OCCCCCOc2ccccc2-c2nc3ccccc3[nH]2)c1	-21.4% (active)
COc1ccc(NC(=O)c2ccc(Nc3ncnc4c3cnn4-c3cccc(F)c3)cc2)cc1	96.4%
Cc1c2ncccc2nc2[nH]c3ccc(OCCN(C)C)cc3c12	30.3%
Cc1ccc2cnc(N)c(C#Cc3cc(C(=O)Nc4ccc(CN5CCN(C)CC5)c(C(F)(F)F)c4)cnc3C)c2c1	-32% (active)
Cc1ccc2c(c1)sc1nc(-c3c[nH]c4ccccc34)c(Nc3ccccc3)n12	101%
C(=C(\C1=NCCN1)n1ccc2ccccc21)/c1ccccc1	78.7%

SMILES	growth
Cc1ccc2c(c1)=C/C(=C\c1cc(-c3ccccc3)[nH]c1O)C(=O)N=2	58%
Cc1cc(Cl)nc(N2CCN(CCNc3ccnc4cc(Cl)ccc34)CC2)n1	27.9%
O=C(NNc1nc2cc(F)ccc2n2c(CN3CCOCC3)ccc12)c1ccccc1	27.8%
CCN(CC)CCOc1ccc(/C(=C(\C)Cc2ccc(OC)cc2)c2ccc(OC(=O)NCc3ccccc3)cc2)cc1	59%
COC(=O)c1c2c(c[n+]([O-])c1C)C(=O)C=C(NCc1ccccc1)C2=O	-74.5% (active)
O=S(=O)(Nc1cc(F)cc(F)c1)c1ccc(-c2cnc(C3CC3)o2)cc1	42.5%
COc1ccc2c(c1)CC[C@@H]1[C@@H]2CC[C@]2(C)c3c(cc(C#N)c4c3sc3ccccc34)C[C@@H]12	62.4%
C=C(c1ccc(C(=O)O)c(F)c1)c1cc2c(cc1C)C(C)(C)CCC2(C)C	58.4%
C[C@@H]1CN(c2cnc(C(=O)Nc3cc(F)cc4cccnc34)cn2)C[C@H](C)N1	46%
c1cc(OCCN2CCCCC2)ccc1CNc1ccc2nc(CCC3CCCCC3)[nH]c2c1	26.7%
COc1cc(/C=C/C(=O)c2cc(OC)c(OC)c(OC)c2)ccc1Oc1nc2c(c(=O)n(C)c(=O)n2C)n1C	3.39% (active)
Clc1cccc(C2Cc3cnccc3-c3[nH]c4ccncc4c32)c1 (stereo unspecified)	39.1%
C=CCn1cc(-c2nc3ccccc3s2)c2cc(-c3ccc4c5c(cccc35)C(=O)N(CCO)C4=O)ccc21	78.7%
CC(C)CCC[C@@H](C)[C@H]1CC[C@H]2[C@@H]3CC=C4c5sc(Nc6cc(C(F)(F)F)cc(C(F)(F)F)c6)nc5CC[C@]4(C)[C@H]3CC[C@]12C	79%
COc1ccccc1/C=C/C(=O)Nc1ccc(F)cc1	86.8%
c1ccc(-c2ccc3c(c2)C2(CCNCC2)CN3)cc1	86.1%
CN(C)c1ccc(C(=S)c2ccc(N(C)C)cc2)cc1	71.3%
CCN(CC)CCCNc1cc(OC)c(OC)c2cccnc12	84.7%
COc1cc(/C=C2\C(=O)N(CCCOc3cc(O)c4c(=O)cc(-c5ccccc5)oc4c3)c3ccccc32)cc(OC)c1O	72.1%
COC12C=C/C(=C(/C(=O)OCc3cncnc3)C(=O)CCCCCCCCC3(OC)C=C/C(=C(/C(=O)OCc4cncnc4)C(=O)CCCCCCCC1)O3)O2	-59.7% (active)

From PubChem BioAssay (NCI)
